Data from PubChem BioAssay AID1259417 (TB Discovery Research, Infectious Disease Research Institute, 2018).
Out of some 1,100 compounds screened, about 760 (69%) were called active. How the calls were made is not given here. The set was probably picked from earlier hits. The list shows a part of the results.

Assay: M. tuberculosis growth inhibition, HTS (AID 1259417);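 further: bacteria grown with compound for 5 days at 37 °C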
Settings: stronger effect = higher value, concentration not given here
[1] = M. tuberculosis DsRed fluorescence growth inhibition
[2] = M. tuberculosis growth inhibition

## COc1cccc(OC)c1C(=O)Nc1ccc(Cl)c(-c2nc3ccccc3s2)c1
[1]
  inhibition: 72.8% (active)
[2]
  inhibition: 62.9%

## CC(C)C(=O)N1CCN(c2ccccc2NC(=O)c2ccc([N+](=O)[O-])o2)CC1
[1]
  inhibition: 19.7% (inactive)
[2]
  inhibition: 5.43%

## COc1ccc(C(C)(C)C)cc1NC(=S)Nc1ccc(Cl)c(Cl)c1
[1]
  inhibition: 0.0351% (inactive)
[2]
  inhibition: -14.6%

## CCc1ccc(Oc2coc3cc(OC(C)C(=O)OC)ccc3c2=O)cc1 (centres undefined)
[1]
  inhibition: 65.1% (active)
[2]
  inhibition: 92.2%

## Cc1ccc(CSCC(=O)Nc2ccc(Cl)c(Cl)c2)cc1
[1]
  inhibition: 2.65% (inactive)
[2]
  inhibition: 11.4%

## Cc1ccc2nc(N(CCCn3ccnc3)C(=O)c3ccco3)sc2c1
[1]
  inhibition: 96.9% (active)
[2]
  inhibition: 98.4%

## Cc1cccc(C)c1OCc1nnc(SCC(=O)NCCc2ccccc2)o1
[1]
  inhibition: 84.2% (active)
[2]
  inhibition: 73.9%

## Cc1cccc(NC(=S)NCCN2CCN(c3ccc(F)c(Cl)c3)CC2)c1C
[1]
  inhibition: 9.39% (inactive)
[2]
  inhibition: -14%

## Cc1ccc(C)c(-c2nnc(NC(=O)c3ccc([N+](=O)[O-])s3)o2)c1
[1]
  inhibition: 98.9% (active)
[2]
  inhibition: 97.4%

## CCCOc1ccccc1-c1nc(SCC(=O)OCC)n[nH]1
[1]
  inhibition: 2.36% (active)
[2]
  inhibition: 37.9%

## Brc1c(OCCCn2ccnc2)ccc2ccccc12
[1]
  inhibition: 98.3% (active)
[2]
  inhibition: 99%

## O=[N+]([O-])c1ccc(-c2[nH]c(-c3cccs3)nc2-c2ccccc2)cc1
[1]
  inhibition: -27% (inactive)
[2]
  inhibition: 4.73%

## Cc1cc(C(C)(C)C)ccc1OCCOCCn1ccnc1
[1]
  inhibition: 99.2% (active)
[2]
  inhibition: 100%

## CCOC(=O)COc1ccc(S(=O)(=O)Nc2c(C)cccc2CC)cc1
[1]
  inhibition: 53% (active)
[2]
  inhibition: 92.2%

## COc1ccc(-c2nsc(SCC(=O)NCc3ccco3)n2)cc1
[1]
  inhibition: 93.1% (active)
[2]
  inhibition: 66.6%

## COc1ccc(Nc2cc(C)nc3c2ccc2ccccc23)cc1
[1]
  inhibition: 18.8% (inactive)
[2]
  inhibition: 19.5%

## COc1ccc(CCNC(=O)c2ccc(C#CC(C)(C)O)s2)cc1
[1]
  inhibition: 92.7% (active)
[2]
  inhibition: 80.8%

## COc1ccc(NC(=O)CC23CC4CC(CC(C4)C2)C3)cc1[N+](=O)[O-]
[1]
  inhibition: 71% (active)
[2]
  inhibition: 49.1%

## CCCCc1ccc(NC(=O)c2cc3cc(Br)cc(OC)c3oc2=O)cc1
[1]
  inhibition: 4.42% (active)
[2]
  inhibition: 82.8%

## CCOc1ccc(NCCC(=O)c2cccs2)cc1
[1]
  inhibition: -0.257% (inactive)
[2]
  inhibition: -9.66%

## c1ccc(C2=Nc3ccccc3OC2)cc1
[1]
  inhibition: 97.6% (active)
[2]
  inhibition: 97.5%

## CCOC(=O)COc1ccc2cc(-c3ccc(OC)c(OC)c3)c(=O)oc2c1
[1]
  inhibition: 43.5% (active)
[2]
  inhibition: 53.6%

## O=c1c2ccccc2[nH]c(=S)n1CCCN1CCN(c2cccc(Cl)c2)CC1
[1]
  inhibition: 14.1% (inactive)
[2]
  inhibition: -11.2%

## O=C(CSc1nnc(SCc2cccc3ccccc23)s1)Nc1ccccc1F
[1]
  inhibition: 3.26% (active)
[2]
  inhibition: 43.1%

## O=C(CC(SCc1ccco1)c1cccc([N+](=O)[O-])c1)c1ccco1 (centres undefined)
[1]
  inhibition: 96.9% (active)
[2]
  inhibition: 97.7%

## CCOC(=O)c1cc(-c2ccccc2)sc1NC(=S)NC1CCN(Cc2ccccc2)CC1
[1]
  inhibition: 18.5% (inactive)
[2]
  inhibition: 1.16%

## Cc1ccc(-c2nnc(NC(=O)c3c(F)cccc3F)o2)c(C)c1
[1]
  inhibition: 2.49% (inactive)
[2]
  inhibition: -10.3%

## Cc1c(Cl)cccc1NC(=O)c1ccc(OC(C)C(=O)OC2CCCCC2)cc1 (centres undefined)
[1]
  inhibition: 38.3% (active)
[2]
  inhibition: 74.3%

## COc1cc(CNC(C)c2ccccc2)cc(Cl)c1OCC(=O)Nc1ccccc1 (centres undefined)
[1]
  inhibition: 29.9% (active)
[2]
  inhibition: 19%

## CC12CC3CC(C)(C1)CC(C(=O)Nc1nc4ccccc4s1)(C3)C2
[1]
  inhibition: 98.3% (active)
[2]
  inhibition: 97.6%

## CCOC(=O)c1cccc(NC(=O)C(Cl)Cl)c1
[1]
  inhibition: 47.5% (active)
[2]
  inhibition: 52.3%

## O=c1oc(-c2ccccc2)cc(Cl)c1Cl
[1]
  inhibition: 61.6% (active)
[2]
  inhibition: 74%

## Cc1cccc(-c2nsc(SCC(=O)NCC3CCCO3)n2)c1 (centres undefined)
[1]
  inhibition: 94.3% (active)
[2]
  inhibition: 76.8%

## COC(=O)CSc1nnc(-c2ccc(Cl)cc2)o1
[1]
  inhibition: 61.4% (active)
[2]
  inhibition: 85%

## Cc1cccnc1Nc1nc(-c2ccccn2)cs1
[1]
  inhibition: 100% (active)
[2]
  inhibition: 100%

## CCOC(=O)CSc1n[nH]c(-c2ccc(Cl)cc2)n1
[1]
  inhibition: 17.9% (active)
[2]
  inhibition: 58%

## CCCCSc1ccc(NCCC(=O)c2ccco2)cc1
[1]
  inhibition: 29.9% (active)
[2]
  inhibition: 60.7%

## Oc1ccc(Br)cc1-c1nc(-c2cccs2)c(-c2cccs2)[nH]1
[1]
  inhibition: 1.19% (inactive)
[2]
  inhibition: -11.5%

## COC(=O)CSc1nnc(-c2ccc(OC)c(OC)c2)o1
[1]
  inhibition: 79.2% (active)
[2]
  inhibition: 92.4%

## O=C(Nc1nnc(-c2cc(Cl)ccc2Cl)o1)c1ccc(Cl)s1
[1]
  inhibition: -4.8% (inactive)
[2]
  inhibition: -10.4%

## CNc1nc(SC)nc2ccsc12
[1]
  inhibition: 99.7% (active)
[2]
  inhibition: 98.9%

## COC(=O)c1sc(NC(=O)c2c(F)c(F)c(F)c(F)c2F)c(C(N)=O)c1C
[1]
  inhibition: 98.6% (active)
[2]
  inhibition: 96.9%

## Cc1cc(NC(=O)c2ccc([N+](=O)[O-])o2)c(C)cc1I
[1]
  inhibition: 88% (active)
[2]
  inhibition: 92%

## CNc1nc(N2CCc3ccccc32)ncc1F
[1]
  inhibition: 100% (active)
[2]
  inhibition: 99.7%

## Cc1cc2ncn(Cc3ccc(C(C)C)cc3)c2cc1C
[1]
  inhibition: 90.4% (active)
[2]
  inhibition: 98.3%

## CC(NC(=O)c1ccc([N+](=O)[O-])o1)C12CC3CC(CC(C3)C1)C2 (centres undefined)
[1]
  inhibition: 70% (active)
[2]
  inhibition: 75.5%

## CCOC(=O)C(Cc1ccccc1)C(=O)Nc1cccc2ccccc12 (centres undefined)
[1]
  inhibition: -0.257% (inactive)
[2]
  inhibition: -5.18%

## OCCOCCNc1nc(Nc2cccc(F)c2)nc2c1cnn2-c1ccccc1
[1]
  inhibition: -4.23% (inactive)
[2]
  inhibition: 4.68%

## Clc1cccc(Nc2nc(NCc3ccco3)c3ccccc3n2)c1
[1]
  inhibition: 41.8% (active)
[2]
  inhibition: 5.69%

## COc1ccc(Nc2ccccc2N)cc1
[1]
  inhibition: 96% (active)
[2]
  inhibition: 97.4%

## Oc1ccc(CSc2ccccc2)c2cccnc12
[1]
  inhibition: 29% (active)
[2]
  inhibition: 45.1%

## O=C1C(Cl)=C(Nc2ccccc2O)C(=O)N1c1ccc(Cl)c(Cl)c1
[1]
  inhibition: 95.4% (active)
[2]
  inhibition: 94.6%

## Cc1ccc(-c2ccc(C=CC(=O)c3ccco3)o2)cc1
[1]
  inhibition: 9.38% (inactive)
[2]
  inhibition: 20.8%

## COc1ccc(C2=CC(c3c(C)nn(-c4ccccc4)c3Cl)n3nnnc3N2)cc1OC (centres undefined)
[1]
  inhibition: 99.1% (active)
[2]
  inhibition: 93.4%

## CSc1ccc(C(=O)C2CCCN(Cc3cc4ccccc4[nH]3)C2)cc1 (centres undefined)
[1]
  inhibition: 4.22% (inactive)
[2]
  inhibition: -24.7%

## COC(=O)C(CC(C)C)NC(=O)/C=C/c1ccc(Cl)cc1 (centres undefined)
[1]
  inhibition: 53.1% (active)
[2]
  inhibition: 45.8%

## O=C(Nc1ccc(-c2nc3ccccc3c(=O)o2)cc1)c1ccccc1I
[1]
  inhibition: 78.1% (active)
[2]
  inhibition: 85.2%

## COC(=O)COc1cccc(NC(=O)c2cccc(C)c2)c1
[1]
  inhibition: 14.1% (active)
[2]
  inhibition: 40.2%

## N#CCCN(Cc1ccccc1)C(=S)NC(=O)c1ccccc1
[1]
  inhibition: -2.05% (inactive)
[2]
  inhibition: 0.14%

## NC(=O)c1c(NC(=O)c2ccc([N+](=O)[O-])s2)sc2c1CCN(Cc1ccccc1)C2
[1]
  inhibition: 25.9% (inactive)
[2]
  inhibition: 2.21%

## Cc1ccc(C(=O)Nc2nnc(C3=COCCO3)o2)cc1
[1]
  inhibition: 11.3% (inactive)
[2]
  inhibition: -5.11%

## O=c1cc(Cc2ccccc2)nc2c(-c3ccccc3)c[nH]n12
[1]
  inhibition: 93% (active)
[2]
  inhibition: 96.9%

## CCOC(=O)N1CCN(CCC(=O)c2ccc(Cl)cc2)CC1
[1]
  inhibition: 25.5% (active)
[2]
  inhibition: 58.7%

## CCOc1ccccc1NC(=O)CSc1nc2ccc(NC(=O)c3ccccc3Cl)cc2s1
[1]
  inhibition: -3.22% (inactive)
[2]
  inhibition: -11.8%

## CCOC(=O)CSc1ncnc2c1cnn2-c1ccccc1
[1]
  inhibition: 13.4% (active)
[2]
  inhibition: 70.7%

## Fc1ccc(Nc2nc(-c3ccccn3)cs2)cc1
[1]
  inhibition: 93.9% (active)
[2]
  inhibition: 94.1%

## CCOC(=O)COc1ccc2c(C#N)c3ccccn3c2c1
[1]
  inhibition: -0.849% (inactive)
[2]
  inhibition: 22.1%

## Cc1ccc(C(=O)NCCC23CC4CC(CC(C4)C2)C3)cc1
[1]
  inhibition: 100% (active)
[2]
  inhibition: 97.3%

## O=C1NN=C2C1=NC1(CCCCC1)Cc1ccccc12
[1]
  inhibition: 99.4% (active)
[2]
  inhibition: 99%

## COC(=O)c1ccc(OCC(=O)Nc2ccccc2F)cc1
[1]
  inhibition: 14.1% (active)
[2]
  inhibition: 74.2%

## CCOC(=O)c1c(NC(=O)c2cccc(OC(C)=O)c2)sc(CC)c1-c1ccccc1
[1]
  inhibition: 2.11% (inactive)
[2]
  inhibition: -5.86%

## C=CCOC(=O)COc1ccc2cc(-c3ccc(OC)cc3)c(=O)oc2c1
[1]
  inhibition: 97.2% (active)
[2]
  inhibition: 98.4%

## CCC(C)NCCCOc1ccc(Cl)c2ccccc12 (centres undefined)
[1]
  inhibition: 97.1% (active)
[2]
  inhibition: 89.4%

## COC(=O)CSc1nnc(NC(=O)c2ccc(Cl)cc2)s1
[1]
  inhibition: 88.6% (active)
[2]
  inhibition: 86.6%

## CSc1ccc(C(CC(=O)c2ccccc2)Nc2ccc(F)cc2)cc1 (centres undefined)
[1]
  inhibition: 19.6% (inactive)
[2]
  inhibition: 21.6%

## CCOC(=O)C=CC(=O)Nc1sc2c(c1C(=O)OC)CCC2
[1]
  inhibition: 10.6% (active)
[2]
  inhibition: 29.7%

## CCOC(=O)CSc1nnc(-c2ccc(Cl)cc2Cl)o1
[1]
  inhibition: 78.6% (active)
[2]
  inhibition: 85.5%

## COc1ccc(Cc2nnc(SCC(=O)NCc3ccco3)o2)cc1
[1]
  inhibition: 32.4% (active)
[2]
  inhibition: 54.8%

## O=C(CC12CC3CC(CC(C3)C1)C2)Nc1cccc(Cl)c1
[1]
  inhibition: 64.1% (active)
[2]
  inhibition: 34.5%

## O=C(CSc1nnc(CNc2cccc(Cl)c2)o1)OC1CCCCC1
[1]
  inhibition: 68.9% (active)
[2]
  inhibition: 81.6%

## N#Cc1nc(-c2cccs2)oc1NCCc1ccccc1
[1]
  inhibition: 100% (active)
[2]
  inhibition: 100%

## CCOC(=O)CSc1ccc(-c2nc3cc(C)c(C)cc3[nH]2)cn1
[1]
  inhibition: 94.3% (active)
[2]
  inhibition: 96%

## CN(C)c1ccc(Nc2nc(-c3ccccn3)cs2)cc1
[1]
  inhibition: 54.1% (active)
[2]
  inhibition: 38.2%

## Cc1cccc(OCc2nnc(SCC(=O)OC3CCCCC3)o2)c1
[1]
  inhibition: 82.9% (active)
[2]
  inhibition: 94.9%

## CCOC(=O)COc1ccc2c(=O)c(-c3ccc(OC)cc3)c(C)oc2c1
[1]
  inhibition: 83.6% (active)
[2]
  inhibition: 94%

## O=C(Nc1nnc(-c2ccc(Br)cc2)o1)c1cc(Cl)sc1Cl
[1]
  inhibition: 8.56% (inactive)
[2]
  inhibition: 28.1%

## CC(C)(C)c1ccc(OCCn2c(N)nc3ccccc32)cc1
[1]
  inhibition: 70.4% (active)
[2]
  inhibition: 90.4%
